This excerpt belongs to a sample that is enriched for hits.
mHTT-CaM PPI inh: mHTT-calmodulin interaction abrogation; P42858; hit rate 3.6% among 190,000; inhibition, % at 15 µM; AlphaScreen His-mHTT/GST-CaM binding, luminescence
Pf apPOL inh: Pf-apPOL DNA polymerase inhibition. Recombinant Pf-apPOL, molecular beacon fluorescence, 1.5 h. inhibition, % at 10 µM. hit rate 0.25% among 210,000. AID 1794808
Large screens that a line does not name were inactive; ! = not confirmed by another sample. No stated cut-off is given here; in the data, active means inhibition above about 50%; inactive means the rest.

CC(C)(Oc1ccc(Cl)cc1)C(=O)Nc1nnc(-c2ccsc2)o1	none
O=C(c1ccoc1)N1CCC(n2c(-c3ccco3)nc3cccnc32)C1 (configuration not stated)	none
CC(C)Sc1cccc(C(=O)Nc2nnc(-c3ccnn3C(C)C)o2)c1	mHTT-CaM PPI inh 68
O=C(O)c1ccccc1N=Cc1nc(-c2ccccc2F)oc1O	Pf apPOL inh 96
Cn1ncc(N2CCCC(C(=O)NCCCN3CCCCC3)C2)cc1=O (configuration not stated)	none
O=C1C2C3c4ccccc4C(c4ccccc43)C2C(=O)N1CCc1c[nH]c2ccccc12 (configuration not stated)	mHTT-CaM PPI inh 100
O=C1CC2(CCN(C(=O)Cc3cccs3)CC2)Oc2ccccc21	none
Cc1ccc(C(=O)N2CCC(CCNS(=O)(=O)c3ccccc3C)CC2)cc1	none
Oc1c(C(Nc2cccc(Cl)c2)c2ccncc2)ccc2cccnc12 (configuration not stated)	mHTT-CaM PPI inh 100
Cc1ccc(-c2ccc(/C=C/C(=O)c3ccco3)o2)cc1	none
CCCCCCN1C[C@H](n2cc(COC(=O)c3ccccc3)nn2)[C@@H](O)C[C@@H]1c1ccc(OC)cc1	mHTT-CaM PPI inh 56
COc1ccc(N2C(=O)C(O)=CC2(OC)c2ccccc2)cc1 (configuration not stated)	mHTT-CaM PPI inh 67
N#C/C(=C\c1ccc(O)cc1O)c1nc2ccccc2[nH]1	mHTT-CaM PPI inh 72
COc1ccc(C(CCN2CCN(c3ccccc3)CC2)c2c(O)cc(OC)cc2OC)cc1 (configuration not stated)	mHTT-CaM PPI inh 72
CCCn1cc2c3c(cccc31)CN(C(=O)COc1ccc(F)cc1)CC2	mHTT-CaM PPI inh 54.8
Cc1ccccc1OCC(=O)Nc1ccc2oc(-c3ccncc3)nc2c1	mHTT-CaM PPI inh 70
CCc1cc(-c2onc(C)c2-c2ccc(OC)cc2)c(O)cc1OC	none
O=[N+]([O-])c1cccc(C2Nc3ccccc3-c3nc4ccccc4n32)c1 (configuration not stated)	none
O=C(c1cccc(N2CCNC(c3ccccc3)C2)n1)N1CCN(c2ccccc2)CC1 (configuration not stated)	none
COc1ccc(NC(=O)c2cn3c(n2)CN(CC(C)C)CC3)cc1	none
CN(C)c1ccc(-c2c([C@H]3[C@@H]4C=CCC[C@@]4(C)C(=O)N3Cc3ccccc3)ccc3ccccc23)cc1	none
CC(=O)c1ccc(S(=O)(=O)NCCN2CCN(C(=O)c3ccsc3)CC2)cc1	none
O=C1NC(c2ccccc2F)Nc2sc3c(c21)CCCC3 (configuration not stated)	none
O=C1c2cccnc2C(=O)N1c1cccc(C(F)(F)F)c1	none
CCOc1cc(/C=C2\SC(=N)NC2=O)ccc1OCc1ccc(Br)cc1	none
Cc1cccc(CNC(=O)c2ccc3c(c2)n(C)c(=O)c2ccnn23)c1	mHTT-CaM PPI inh 58
COc1ccc(C=C2Oc3cc(OCC(=O)O)ccc3C2=O)cc1	Pf apPOL inh 61
O=C(c1c(F)cccc1F)N1CCCCCC1	none
CCC(=O)N(C)CC(=O)N1N=C(c2ccccc2Cl)CC1c1ccccc1Cl (configuration not stated)	mHTT-CaM PPI inh 60
COc1ccc(-c2ccc(C(=O)N3CCc4ccccc4C3)s2)c(OC)c1OC	mHTT-CaM PPI inh 83.4
NC(=O)C1(c2ccccc2Cl)CC1	none
Cc1ccccc1NC(=O)CN1C(=O)C(c2ccc(F)cc2)=NC12CCCCC2	mHTT-CaM PPI inh 50
Cc1cccc(C(=O)N2CCC(=O)N([C@H](COCc3cccc(Cl)c3)Cc3ccccc3)CC2)c1	mHTT-CaM PPI inh 98.8
CN(C)c1ncncc1N1CCC(C(=O)N2CCN(c3cccc(Cl)c3)CC2)CC1	mHTT-CaM PPI inh 74
Cc1onc(-c2ccccc2)c1CNS(=O)(=O)c1c(Cl)nc2sccn12	none (no result: mHTT-CaM PPI inh)
CCOc1ccccc1NC(=O)N1CC2CCCN2c2ccccc21 (configuration not stated)	mHTT-CaM PPI inh 80
Cc1ccc(S(=O)(=O)C(CNC(=O)C(=O)NCC2CCCO2)c2ccco2)cc1 (configuration not stated)	none
CSCCC(NC(=O)c1cc(CC(C)C)oc1C)C(=O)O (configuration not stated)	none
Cc1cccc(OCc2nc(-c3nonc3N)no2)c1C	none
CC1C2NC(=O)N(Cc3ccccc3)C1(C)Oc1ccccc12 (configuration not stated)	mHTT-CaM PPI inh 68
N#CC1=C(N)Oc2cc(O)ccc2C1c1ccccc1Br (configuration not stated)	none
COc1ccc(NC(=O)CN2CCC3(CC2)N=C(c2ccc(C)cc2)C(=O)N3)c(OC)c1	none
COc1ccc(-n2nc(C(=O)NCC(=O)N3CCOCC3)c3ccccc3c2=O)cc1Cl	none
COCCOCC1CCN(C(=O)C(C)(C)C)CC1	none
CCN1C(=O)c2cccc3c(NC(=O)COc4ccc(Cl)cc4)ccc1c23	mHTT-CaM PPI inh 52
CC(C)(C)n1nc2c(c1-n1cccc1)CN(C(=O)c1ccc(=O)[nH]c1)C2	none
COc1ccccc1C=C1Oc2c(ccc(O)c2CN2CCCCC2C)C1=O (configuration not stated)	none
CCCC(=O)NC(c1ccco1)c1cc([N+](=O)[O-])c2cccnc2c1O (configuration not stated)	mHTT-CaM PPI inh 100
Cc1ccc(C(O)C#CC23CC4CC(CC(C4)C2)C3)o1 (configuration not stated)	mHTT-CaM PPI inh 87
CC(C)c1nnc(C2CCN(CC(=O)Nc3ccccc3F)CC2)o1	none
O=C(c1cccs1)N1CCN(c2nnnn2-c2ccccc2)CC1	none
COc1cc(N)ccc1Cc1ccc(N)cc1OC	none
CC(C)(C)S(=O)(=O)C(C#N)=Cc1ccc(F)c(Cl)c1	none (no result: mHTT-CaM PPI inh)
CN1CCCc2cc(C(CNC(=O)Nc3cccs3)N3CCCC3)ccc21 (configuration not stated)	mHTT-CaM PPI inh 55
COc1cc2c(cc1OC)C(C(=O)Nc1ccc(C)c(F)c1)C(c1cccs1)N(C)C2=O (configuration not stated)	none
CCCSc1nnc2c(n1)OC(c1ccco1)Nc1ccccc1-2 (configuration not stated)	none
CCN1C(=O)Cc2cc(C(=O)NC(C)c3ccccc3)ccc21 (configuration not stated)	none
CCN(CC)CC#CC1(O)CCCCC1	none
COc1ccc(C2CC(=O)C3=C(C2)Nc2ccccc2NC3c2ccccc2Br)cc1 (configuration not stated)	none
O=C(CSC1CCCC1)NCCn1nc(-c2ccco2)ccc1=O	none
O=C(c1ccccc1F)N1CCC2(CC1)NC(=O)N(Cc1ccccc1)C2=O	none
O=c1[nH]c2ccc(Br)cc2c(-c2ccccc2)c1[N+](=O)[O-]	none
CC1=CC(=NS(=O)(=O)c2cccc([N+](=O)[O-])c2)C=CC1=O	mHTT-CaM PPI inh 84
CC(C)NC(=O)N1CCCC(c2cccc(C(=O)NCc3ccc(N(C)C)cc3)c2)C1 (configuration not stated)	none
Cc1cccc(CNC(=O)c2nn(C)c3c2CN(C(=O)c2ccccc2F)CC3)c1	none
COCCNC(=O)C1c2ccccc2CC(=O)N1CCOC (configuration not stated)	none
CCOc1cc(/C=C2\SC(=N)NC2=O)ccc1OC	none
COC(=O)c1ccc2c(=O)n(Cc3ccc(C)cc3)c(N3CCSC3)nc2c1	none
COc1ccc(/C=C2/C(=O)ON=C2C)cc1Cl	none
O=C(NCc1cccnc1)c1cccc(CN2C(=O)C3CCCN3C(=O)c3ccccc32)c1 (configuration not stated)	none
Cc1ccc(C(=O)NCc2ccc(Cl)cc2)c(Cl)c1	none
CCC(=O)Nc1c2c(nn1-c1cccc(C)c1C)CS(=O)(=O)C2	none
CC(=O)Nc1ccccc1NC(=O)c1ccccc1[N+](=O)[O-]	mHTT-CaM PPI inh 60
CCC(C)NC(=O)CSc1nc2n[nH]c(C)c2c(=N)n1-c1ccc(OC)cc1 (configuration not stated)	none
COc1ccc(-c2ncc(NC(=O)C(C)C)cn2)cc1	none

Source: PubChem BioAssay
